Source: PubChem BioAssay (NCI)
This is part of a sample that, as a whole, favours compounds with a hit. Of some 83,000 tested, about 20% had one in any assay.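 Assay: single dose, 48 h. Readout: percent growth (0 = no net growth; negative = cell death). Active: <10.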 Calls of active or inactive are those of the source.

How the values were obtained:
Assay in all cases: NCI-60 one-dose screen, 48 h (100 = growth as untreated, 0 = no growth, -100 = all killed)
HCT-15 colon = settings: 10 µM unless noted
HT29 colon = settings: 10 µM unless noted
SNB-75 CNS = settings: 10 µM unless noted
SNB-19 CNS = settings: 10 µM unless noted
U251 CNS = settings: 10 µM unless noted
PC-3 prostate = settings: 10 µM unless noted
SK-MEL-5 melanoma = settings: 10 µM unless noted
LOX IMVI melanoma = settings: 10 µM
SK-MEL-28 melanoma = settings: 10 µM unless noted
SK-MEL-2 melanoma = settings: 10 µM unless noted
EKVX NSCLC = settings: 10 µM unless noted
SN12C renal = settings: 10 µM unless noted
UO-31 renal = settings: 10 µM unless noted
TK-10 renal = settings: 10 µM unless noted
ACHN renal = settings: 10 µM unless noted
CAKI-1 renal = settings: 10 µM unless noted
A498 renal = settings: 10 µM unless noted
CCRF-CEM leukemia = settings: 10 µM unless noted
MOLT-4 leukemia = settings: 10 µM unless noted
UACC-62 melanoma = settings: 10 µM unless noted

Measured: growth

C=CCS(C)(=O)=O
inactive: HCT-15 colon 102% | HT29 colon 97.1% | SNB-75 CNS 94.1% | SNB-19 CNS 101% | U251 CNS 90.4% | PC-3 prostate 101% | SK-MEL-5 melanoma 104% | LOX IMVI melanoma 103% | SK-MEL-28 melanoma 106% | SK-MEL-2 melanoma 100% | EKVX NSCLC 91.3% | SN12C renal 98.1% | UO-31 renal 90.3% | TK-10 renal 96.6% | ACHN renal 102% | CAKI-1 renal 92.5% | A498 renal 105% | CCRF-CEM leukemia 110%

C/C(=N\O)c1ccccn1
inactive: HCT-15 colon 102% | HT29 colon 97.3% | SNB-75 CNS 96.9% | SNB-19 CNS 95.2% | U251 CNS 88.8% | PC-3 prostate 94.3% | SK-MEL-5 melanoma 105% | LOX IMVI melanoma 99.1% | SK-MEL-28 melanoma 110% | SK-MEL-2 melanoma 94.9% | EKVX NSCLC 107% | SN12C renal 91.4% | UO-31 renal 88.1% | TK-10 renal 95.8% | ACHN renal 105% | CAKI-1 renal 95.3% | A498 renal 108% | CCRF-CEM leukemia 96.5% | MOLT-4 leukemia 116%

C/C(=N\Nc1ccc([N+](=O)[O-])cc1[N+](=O)[O-])c1ccc(Br)cc1
inactive: HCT-15 colon 97.5% | HT29 colon 92.2% | SNB-75 CNS 104% | SNB-19 CNS 97.8% | U251 CNS 92.2% | PC-3 prostate 91.2% | SK-MEL-5 melanoma 100% | LOX IMVI melanoma 95.8% | SK-MEL-28 melanoma 107% | SK-MEL-2 melanoma 97.4% | EKVX NSCLC 96.4% | SN12C renal 96.2% | UO-31 renal 85% | TK-10 renal 105% | ACHN renal 105% | CAKI-1 renal 98.1% | A498 renal 102%

C1CCc2onc(-c3noc4c3CCCCC4)c2CC1
inactive: HCT-15 colon 103% | HT29 colon 103% | SNB-75 CNS 112% | SNB-19 CNS 98% | U251 CNS 107% | PC-3 prostate 102% | SK-MEL-5 melanoma 101% | UACC-62 melanoma 102% | SK-MEL-28 melanoma 112% | SK-MEL-2 melanoma 120% | EKVX NSCLC 106% | SN12C renal 95.6% | UO-31 renal 91.1% | TK-10 renal 108% | CAKI-1 renal 95.6% | A498 renal 146% | MOLT-4 leukemia 102%

c1cc(CNCCNCc2ccncc2)ccn1
inactive: HCT-15 colon 110% | HT29 colon 109% | SNB-75 CNS 92.5% | SNB-19 CNS 104% | U251 CNS 101% | PC-3 prostate 92.1% | SK-MEL-5 melanoma 107% | UACC-62 melanoma 101% | SK-MEL-28 melanoma 101% | SK-MEL-2 melanoma 104% | EKVX NSCLC 99.6% | SN12C renal 98.5% | UO-31 renal 83.7% | TK-10 renal 105% | ACHN renal 109% | CAKI-1 renal 91.3% | A498 renal 116% | CCRF-CEM leukemia 89.5% | MOLT-4 leukemia 84.1%

Cc1ccc(C2CCCCC2)cc1Br
inactive: HCT-15 colon 100% | HT29 colon 95.8% | SNB-75 CNS 98.4% | SNB-19 CNS 95.6% | U251 CNS 88.1% | PC-3 prostate 94% | SK-MEL-5 melanoma 102% | LOX IMVI melanoma 103% | SK-MEL-28 melanoma 101% | SK-MEL-2 melanoma 99% | EKVX NSCLC 98.9% | SN12C renal 101% | UO-31 renal 83.2% | TK-10 renal 98.7% | ACHN renal 101% | CAKI-1 renal 90.3% | A498 renal 88.6% | CCRF-CEM leukemia 103%

CN(CCCN(C)CCC1CCCCC1)CCC1CCCCC1
inactive: SNB-19 CNS 77.3% | U251 CNS 11.1% | PC-3 prostate 43.2% | SK-MEL-2 melanoma 74.8% | EKVX NSCLC 61.4% | SN12C renal 53.1% | UO-31 renal 49.8% | TK-10 renal 76.1% | ACHN renal 35.4% | CAKI-1 renal 46.9% | A498 renal 84.7% | CCRF-CEM leukemia 20.9% | MOLT-4 leukemia 20.5%
active: HCT-15 colon 8.41% | HT29 colon 3.68% | SNB-75 CNS -0.933% | SK-MEL-5 melanoma -100% | LOX IMVI melanoma -4.45% | SK-MEL-28 melanoma -84.9%

COc1cccc(N=CNc2cccc(OC)c2)c1
inactive: HCT-15 colon 85.2% | HT29 colon 99.6% | SNB-75 CNS 90.8% | SNB-19 CNS 103% | U251 CNS 95.9% | PC-3 prostate 84.2% | SK-MEL-5 melanoma 99% | UACC-62 melanoma 56.4% | SK-MEL-28 melanoma 106% | SK-MEL-2 melanoma 86.3% | EKVX NSCLC 99.4% | SN12C renal 101% | UO-31 renal 91.1% | TK-10 renal 113% | CAKI-1 renal 87.7% | A498 renal 93.2% | CCRF-CEM leukemia 94.7% | MOLT-4 leukemia 90.9%

CCC(C)c1c(N)n(S(=O)(=O)c2ccc(C)cc2)oc1=O (centres undefined)
inactive: HCT-15 colon 100% | HT29 colon 93.5% | SNB-75 CNS 88.9% | SNB-19 CNS 106% | U251 CNS 104% | PC-3 prostate 94.3% | SK-MEL-5 melanoma 100% | UACC-62 melanoma 101% | SK-MEL-28 melanoma 119% | SK-MEL-2 melanoma 107% | EKVX NSCLC 121% | SN12C renal 106% | UO-31 renal 89.5% | TK-10 renal 101% | ACHN renal 99.9% | CAKI-1 renal 96.5% | A498 renal 113% | CCRF-CEM leukemia 112% | MOLT-4 leukemia 109%

COc1cccc(C(=O)O)c1OC
inactive: HCT-15 colon 101% | HT29 colon 96.8% | SNB-75 CNS 90.8% | SNB-19 CNS 106% | U251 CNS 98.2% | PC-3 prostate 96.3% | SK-MEL-5 melanoma 104% | LOX IMVI melanoma 99% | SK-MEL-28 melanoma 102% | SK-MEL-2 melanoma 99.3% | EKVX NSCLC 91.9% | SN12C renal 96.6% | UO-31 renal 86.5% | TK-10 renal 96.2% | ACHN renal 93% | CAKI-1 renal 97.4% | A498 renal 97.4% | CCRF-CEM leukemia 107%

Cc1onc(-c2c(F)cccc2Cl)c1-c1ncc(-c2ccc(Br)cc2)o1
active: UO-31 renal -0.651%
inactive: HCT-15 colon 17.7% | HT29 colon 24.9% | SNB-75 CNS 65.8% | SNB-19 CNS 42.9% | U251 CNS 39.6% | PC-3 prostate 41% | SK-MEL-5 melanoma 10.8% | UACC-62 melanoma 34% | SK-MEL-28 melanoma 50.3% | SK-MEL-2 melanoma 74.8% | EKVX NSCLC 46% | SN12C renal 34% | TK-10 renal 46.8% | ACHN renal 32.8% | CAKI-1 renal 33.1% | A498 renal 86.4% | CCRF-CEM leukemia 39.5% | MOLT-4 leukemia 16.9%

CCCC(=O)c1cccs1
inactive: HCT-15 colon 100% | HT29 colon 98% | SNB-75 CNS 88.5% | SNB-19 CNS 101% | U251 CNS 110% | PC-3 prostate 89.2% | SK-MEL-5 melanoma 105% | LOX IMVI melanoma 95.9% | SK-MEL-28 melanoma 107% | SK-MEL-2 melanoma 115% | SN12C renal 95.6% | UO-31 renal 98% | TK-10 renal 101% | ACHN renal 103% | CAKI-1 renal 99.7% | A498 renal 61% | CCRF-CEM leukemia 102% | MOLT-4 leukemia 100%

Cc1ccc([N+](=O)[O-])c(C)n1
inactive: HCT-15 colon 97.9% | HT29 colon 108% | SNB-75 CNS 77.8% | SNB-19 CNS 105% | U251 CNS 102% | PC-3 prostate 89.7% | SK-MEL-5 melanoma 114% | LOX IMVI melanoma 103% | SK-MEL-28 melanoma 99.6% | SK-MEL-2 melanoma 120% | EKVX NSCLC 97.2% | SN12C renal 106% | UO-31 renal 74.1% | TK-10 renal 117% | ACHN renal 91.5% | A498 renal 79.8% | CCRF-CEM leukemia 96.4% | MOLT-4 leukemia 115%

CCCCCCCCCCCCCCCCOc1ccccc1NC(=O)CC(C)=O
inactive: HCT-15 colon 113% | HT29 colon 97.9% | SNB-75 CNS 93.2% | SNB-19 CNS 104% | U251 CNS 99.3% | PC-3 prostate 75.4% | SK-MEL-5 melanoma 96.2% | LOX IMVI melanoma 107% | SK-MEL-28 melanoma 103% | SK-MEL-2 melanoma 92.1% | EKVX NSCLC 89.7% | SN12C renal 63.9% | UO-31 renal 25.8% | TK-10 renal 114% | ACHN renal 98.6% | CAKI-1 renal 92.5% | A498 renal 93.5% | MOLT-4 leukemia 84.8%

O=C(Oc1ccccc1Cl)c1ccc(Cl)cc1Cl
inactive: HCT-15 colon 103% | HT29 colon 105% | SNB-75 CNS 91.8% | SNB-19 CNS 99.6% | U251 CNS 89.5% | PC-3 prostate 93.6% | SK-MEL-5 melanoma 102% | LOX IMVI melanoma 104% | SK-MEL-28 melanoma 109% | SK-MEL-2 melanoma 109% | EKVX NSCLC 94.4% | SN12C renal 98.3% | UO-31 renal 85.4% | TK-10 renal 103% | ACHN renal 103% | CAKI-1 renal 99.8% | A498 renal 94.2% | CCRF-CEM leukemia 99.9% | MOLT-4 leukemia 110%

CCCCn1cnc2c(=O)[nH]cnc21
inactive: HCT-15 colon 105% | HT29 colon 104% | SNB-75 CNS 89.6% | SNB-19 CNS 96.9% | U251 CNS 109% | PC-3 prostate 94.2% | SK-MEL-5 melanoma 119% | LOX IMVI melanoma 109% | SK-MEL-28 melanoma 107% | SK-MEL-2 melanoma 107% | EKVX NSCLC 97.9% | SN12C renal 105% | UO-31 renal 94.7% | TK-10 renal 109% | ACHN renal 89.7% | CAKI-1 renal 98.4% | A498 renal 108% | CCRF-CEM leukemia 96.7% | MOLT-4 leukemia 96.2%

NNC(=O)c1ccccc1N
active: CCRF-CEM leukemia -39.5%
inactive: HCT-15 colon 110% | HT29 colon 106% | SNB-75 CNS 87.9% | SNB-19 CNS 114% | U251 CNS 106% | PC-3 prostate 101% | SK-MEL-5 melanoma 107% | LOX IMVI melanoma 105% | SK-MEL-28 melanoma 117% | SK-MEL-2 melanoma 168% | EKVX NSCLC 110% | SN12C renal 108% | UO-31 renal 99.2% | TK-10 renal 129% | ACHN renal 111% | A498 renal 140% | MOLT-4 leukemia 112%

c1ccc(Nc2ccccn2)nc1
inactive: HCT-15 colon 95.7% | HT29 colon 100% | SNB-75 CNS 82.3% | SNB-19 CNS 97.5% | U251 CNS 91.8% | PC-3 prostate 95.9% | SK-MEL-5 melanoma 103% | LOX IMVI melanoma 95.7% | SK-MEL-28 melanoma 118% | SK-MEL-2 melanoma 95% | EKVX NSCLC 91.8% | SN12C renal 96.8% | UO-31 renal 96.7% | TK-10 renal 99.4% | ACHN renal 96% | CAKI-1 renal 95% | A498 renal 112% | MOLT-4 leukemia 91.7%
